These results are taken from ChEMBL document CHEMBL3433997, “St. Jude Leishmania screening dataset” (2016).

Common to all, as to format: functional
For assay [1], the target named is Solute carrier family 2, facilitated glucose transporter member 1 (Homo sapiens) (UniProt P11166). In words: ST_JUDE_LEISH: Cytotoxicity at 2uM final concentration against transgenic Leishmania Mexicana promastigotes LmGLUT1 that are glucose transport deficient and complemented with the human glucose transporter GLUT1. Activity is measured by DNA content using SYBR green in vitro.
Chain of Solute carrier family 2, facilitated glucose transporter member 1 (Homo sapiens) (P11166 whole entry): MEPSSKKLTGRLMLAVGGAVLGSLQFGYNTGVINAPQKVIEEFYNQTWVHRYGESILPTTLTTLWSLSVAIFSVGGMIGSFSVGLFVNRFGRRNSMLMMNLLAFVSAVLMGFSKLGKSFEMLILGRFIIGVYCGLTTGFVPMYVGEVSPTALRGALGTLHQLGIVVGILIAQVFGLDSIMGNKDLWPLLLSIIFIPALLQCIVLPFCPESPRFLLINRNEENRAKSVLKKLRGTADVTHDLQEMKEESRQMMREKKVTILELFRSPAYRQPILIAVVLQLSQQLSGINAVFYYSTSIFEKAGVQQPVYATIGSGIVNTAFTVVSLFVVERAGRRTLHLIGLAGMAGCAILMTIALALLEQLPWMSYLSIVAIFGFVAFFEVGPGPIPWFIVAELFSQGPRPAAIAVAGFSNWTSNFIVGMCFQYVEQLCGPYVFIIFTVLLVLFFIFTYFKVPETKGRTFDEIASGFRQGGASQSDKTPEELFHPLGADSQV

For assay [2], the target named is Hexose transporter 1 (Plasmodium falciparum) (UniProt O97467). Kind of assay: ST_JUDE_LEISH: Cytotoxicity at 2uM final concentration against transgenic Leishmania Mexicana promastigotes LmPfHT that are glucose transport deficient and complemented with the Plasmodium falciparum hexose transporter. Activity is measured by DNA content using SYBR green in vitro.
The target of assay [3] is Glucose transporter (Leishmania mexicana) (UniProt O61059). Kind of assay: ST_JUDE_LEISH: Cytotoxicity at 2uM final concentration against transgenic Leishmania Mexicana promastigotes LmGT2 that are glucose transport deficient and complemented with the L. Mexicana glucose transporter 2. Activity is measured by DNA content using SYBR green in vitro.

What is called inhibition is the drop in the measured response relative to a control, in per cent.

The structures appear in SMILES notation.

On to `COc1cc2ccccc2cc1OCCCN1CCN(CC(c2ccc(F)cc2)N2CCN(C(C)C)CC2)CC1` (stereo not drawn), for which the values for the inhibition in assay [1], in assay [2] and in assay [3] were -2.97%, -0.78% and 2.29%, respectively.

As for `CCc1ccc(CN2CCC(CNC(=O)c3cc(-c4cccc(Cl)c4)cs3)C2)cc1` (stereo not drawn), the inhibition in assay [1] was -0.66%; in assay [2] it was -0.84%; in assay [3] it was -4.94%.

With `COc1cccc(-c2cc(C(=O)Nc3cc(Oc4ccc(O)cc4)cc([N+](=O)[O-])c3)on2)c1`, the inhibition in assay [1] is 9.09%; in assay [2] it was 8.76%; in assay [3] it was 3.98%.

As to `N#Cc1cccc(NC(=O)Nc2cccc(-c3ccc(-c4nc5cc(C(F)(F)F)ccc5[nH]4)cc3)c2)c1`, the inhibition is 2.29% in assay [1], 2.13% in assay [2] and -7.53% in assay [3].

Take `COc1cccc(CNC(=O)c2cnc(N3CCN(c4ccncc4)CC3)c(Cl)c2)c1`: the inhibition in assay [1] is 18%; in assay [2] it was 23.8%; in assay [3], 10.9%.

In the case of `COc1cc(NCCCNC(=O)c2ccc(Cl)c(Cl)c2)nc2ccccc12`, the values for the inhibition in assay [1], in assay [2] and in assay [3] were 5.42%, 5.69% and 5.08%, respectively.

As for `O=C(NC1CCCC1)c1ccc(N2CCC(NCc3cc4cc(Cl)ccc4[nH]3)CC2)cc1`, the inhibition stood at 2.79% in assay [1], 3.34% in assay [2] and 2.98% in assay [3].

On to `COc1cc(NC(=O)/C=C/c2ccc(-c3ccccc3)cc2)ccc1OCCN(C(C)C)C(C)C`, for which the inhibition in assay [1] was 60.5%; in assay [2], 55.8%; in assay [3], 23.4%.

With `CC(C)(C)c1ccc(N2C(N)=NC(N)=NC2(C)C)cc1Cl`, the values for the inhibition in assay [1], in assay [2] and in assay [3] were 9.03%, 7.39% and 5.67%, respectively.

`COc1ccc(CN2CCN(C(=O)c3cccs3)CC2)c(O)c1`: the inhibition was determined as 10.5% in assay [1], 11.1% in assay [2] and 8.97% in assay [3].

Regarding `FC(F)(F)COc1ccc(CCNCCCCNCCc2ccc(OCC(F)(F)F)c3ccccc23)c2ccccc12`, the inhibition was -0.09% in assay [1], 12.3% in assay [2] and 1.09% in assay [3].

`COc1ccc(NC(=O)Nc2nc3ccccc3s2)cc1N1CCN(C)CC1`: the inhibition in assay [1] was determined as 7.14%; in assay [2], 4.98%; in assay [3], 5.72%.

As for `O=C(Nc1ccnc(-c2cccnc2)n1)c1cc(C(F)(F)F)cc(C(F)(F)F)c1`, the inhibition was -1.69% in assay [1], 0.27% in assay [2] and -3.85% in assay [3].

For `COc1cc2nc(N3CCC(CNC(=O)c4ccc(-c5ccc(-c6noc(C)n6)cc5C)cc4)CC3)nc(N)c2cc1OC`, the inhibition was found to be 8.2% in assay [1], 7.8% in assay [2] and 5.29% in assay [3].

On to `COc1ccc(CN(C)CCCc2ccc(NC(=O)Cc3ccc4nc(-c5ccccc5)ccc4c3)cc2)cc1OC`, for which the inhibition in assay [1] amounted to 19.3%; in assay [2], 11.1%; in assay [3], 6.65%.

Consider `CC(C)(C)c1ccc(NC(=O)c2ccc(CN3CCCN(Cc4ccc(F)cc4)CC3)cc2)cc1`, for which the inhibition is 2.24% in assay [1], -1.93% in assay [2] and 1.74% in assay [3].

On to `CCNc1cc(C(=O)N[C@@H](Cc2ccccc2)[C@H](O)CNC(C)Cc2cccc(Cl)c2)cc(N2CCCCS2(=O)=O)c1` (stereo partly drawn), for which the inhibition in assay [1] was 0.81%; in assay [2] it was 2.5%; in assay [3] it was -1.63%.

Consider `COc1ccc2nccc([C@@H](O)CN3CCC(NCc4cc5c(Cl)cc(Cl)cc5[nH]4)CC3)c2c1`, for which the inhibition in assay [1] was 6.83%; in assay [2], 5.77%; in assay [3], 1.13%.

As to `Cc1ccc(C2(C)CC(C)(C)N(C(=O)COc3ccc4ccccc4c3)c3ccccc32)cc1` (stereo not drawn), the inhibition in assay [1] is -1.77%; in assay [2] it was -1.69%; in assay [3], 1.03%.

With `Cc1ccc(Cl)cc1NC(=O)c1c(-c2ccccc2Cl)noc1C`, the inhibition in assay [1] is -0.47%; in assay [2] it was -1.54%; in assay [3], -0.61%.

As to `O=C(NC1CCCCC1)N(Cc1ccc(-c2cccc(CNC3CCCC3)c2)cc1)C1CCN(Cc2ccccc2)CC1`, the inhibition in assay [1] came to 6.18%; in assay [2], 7.64%; in assay [3], 5.72%.

`CCN(c1ccccc1)S(=O)(=O)c1ccc(NC(=O)c2cc(-c3cc(C)ccc3O)n[nH]2)cc1`: the values for the inhibition in assay [1], in assay [2] and in assay [3] were -1.82%, 5.38% and -1.84%, respectively.

With `COc1ccc(CNCCCCCCCNCc2ccc(Cl)c(Cl)c2)cc1Cl`, the inhibition amounted to 5.86% in assay [1], 4.67% in assay [2] and 2.7% in assay [3].

Take `N=C(N)Nc1ccc(OCCCCCOc2ccc(NC(=N)N)cc2Br)c(Br)c1`: the inhibition in assay [1] turned out to be 4.63%; in assay [2], 1.79%; in assay [3], 0.79%.

Turning to `OC(CNc1ccnc(Nc2cccc(Cl)c2)n1)c1ccccc1C(F)(F)F` (stereo not drawn), the inhibition is 4.32% in assay [1], 4.32% in assay [2] and -0.94% in assay [3].

Regarding `Nc1ccc2nc(C=Cc3ccccc3)[nH]c2c1`, the inhibition turned out to be 1.45% in assay [1], 0.85% in assay [2] and 3.06% in assay [3].

For the compound `CN1CCN(c2ccnc3ccc(NC(=O)Nc4ccc(Cl)c(Cl)c4)cc23)CC1`, the inhibition is 6.24% in assay [1], 6.07% in assay [2] and 6.56% in assay [3].

Regarding `CN1CCCC(COc2cc3c(cc2Br)CCN3C(=O)Nc2ccc(-c3ccncc3)c(Cl)c2)C1` (stereo not drawn), the inhibition in assay [1] was 9.37%; in assay [2], 5.78%; in assay [3], 3.35%.

Take `COc1cccc(-c2cnc(N)c(-c3nc4ccc(C(F)(F)F)cc4[nH]3)c2)c1`: the inhibition in assay [1] came out at 4.93%; in assay [2], 5.1%; in assay [3], 1.42%.

Take `COc1cc(NC2CCCC(NCc3cn(S(=O)(=O)c4ccccc4)c4ccccc34)C2)nc2ccccc12` (stereo not drawn): the inhibition in assay [1] came out at 1.09%; in assay [2] it was 2.28%; in assay [3] it was 2.67%.

Turning to `Cc1ccc2sc(N3CCN(C(=O)c4ccc([N+](=O)[O-])o4)CC3)nc2c1C`, the results for the inhibition in assay [1], in assay [2] and in assay [3] were 44.5%, 44.3% and 13.7%, respectively.

In the case of `COc1cccc2c(NN=Cc3cccc(Cl)c3)ccnc12`, the inhibition in assay [1] is 0.32%; in assay [2] it was -3.77%; in assay [3], 1.77%.

For `O=C(/C=C/c1ccc(Cl)c(Cl)c1)NCCCCN1CCCN(C(=O)Nc2ccc(Cl)c(Cl)c2)CC1`, the inhibition in assay [1] was -2.19%; in assay [2], 0.32%; in assay [3], -1.91%.

Take `COc1cc2c(cc1C=CC(=O)N1CCN(Cc3nc(O)c4c(C)c(C)sc4n3)CC1)OC(C)C2` (stereo not drawn): the results for the inhibition in assay [1], in assay [2] and in assay [3] were 1.98%, 3.73% and 2.08%, respectively.

`Cc1cc(N/N=C/c2ccccc2[N+](=O)[O-])c2cccc(C)c2n1`: the inhibition in assay [1] came to 11.2%; in assay [2], 13.9%; in assay [3] it was 7.94%.

On to `CC(C)(C)c1ccc(CNC(=O)c2cc(CNC3CCNC3)ccc2O)cc1` (stereo not drawn), for which the inhibition worked out at 1.88% in assay [1], 0.79% in assay [2] and 0.53% in assay [3].

`COC(=O)c1cccc(CNCc2ccc(-c3cccc(-c4nc5cc(C(F)(F)F)ccc5[nH]4)c3)cc2)c1`: the inhibition turned out to be 11.9% in assay [1], 11% in assay [2] and 11.5% in assay [3].

Take `CC(=O)Nc1ccc2[nH]cc(C3CCN(CCC4CCN(C(=O)/C=C/c5ccc(Cl)c(Cl)c5)CC4)CC3)c2c1`: the inhibition in assay [1] stood at 8.34%; in assay [2], 7.25%; in assay [3], 5.15%.

Turning to `NC(=O)c1ccc(-c2ccc3ccnc(N)c3c2)cc1`, the inhibition in assay [1] came to 7.25%; in assay [2], 6.12%; in assay [3], 4.88%.

With `Cc1cc(NC2CCCC2)nc(Nc2ccccc2)n1`, the inhibition turned out to be 16.4% in assay [1], 9.56% in assay [2] and 6.13% in assay [3].

Regarding `O=C(NC1CC1)c1ccc(N2CCCC(COc3ccc4c(c3)CCCC4)C2)nc1` (stereo not drawn), the inhibition in assay [1] was 2.1%; in assay [2], 1.8%; in assay [3], 1.93%.
